Bioassay records (PubChem)
In the library only some 1.6% were active in any assay of this set; here they are far more common.
Wee1 stabilizer: Wee1 degradation inhibitors, primary screen, cell-based, HeLa, Wee1K328M-luciferase, luminescence; Wee1-like protein kinase (Homo sapiens), P30291; HeLa Luc-Wee1K328M stability; 100% = proteasome inhibitor MG132 effect; reporter increase, % at 5 µM; 220,000 compounds, 1.2% hits; AID 1321, 2008;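 active = activation above the mean of all tested compounds plus 3 SD, set per screening run, cut at about 8.8% in these data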;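 note: cells exposed to compound for 20 h before luminescence read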
HSV replic up: enhancers of HSV replication in host cells, fold increase, host cell viability; HSV replication augmentation in cells; 220,000 compounds, 0.005% hits; AID 1956, 2009; maximum fold increase; in the data active = maximum fold increase above about 1.5; tested in PC3 cells
Hsp70 act: Hsp70 transcriptional activators, primary screen, cell-based, HeLa, Hsp70 promoter luciferase, luminescence, 10 µM | 200,000 compounds, 0.04% hits | HeLa Hsp70 promoter luciferase reporter; scaled: vehicle 0, proteasome-inhibitor control 100% | activation, % at 10 µM;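 active = activation above the mean across all tested compounds plus 3 SD, cutoff set per campaign, cut at about 5.5% in these data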
Redox H2O2 prof: compounds producing H2O2 with reducing agent – biochemical, NIH compound library profiling, artefact control for MLSCN library redox annotation, primary screen. DTT-dependent redox cycling H2O2, phenol red/HRP absorbance; 100% = 100 µM peroxide control, 0% = buffer. activation, % at 10 µM. 200,000 compounds, 0.03% hits;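 active = activation of at least 50% relative to the plate's high and low controls in the primary single-dose screen; inactive = activation below 50%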;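 note: compound incubated with DTT at 0.8 mM final as the reducing agent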
p97 ATPase inh: inhibitors of human p97 ATPase, primary screen, biochemical; Transitional endoplasmic reticulum ATPase (Homo sapiens), P55072; recombinant p97 ATPase, Kinase-Glo ATP luminescence, 3 h; inhibition, % at 8 µM; 220,000 compounds, 0.42% hits; in the data active = inhibition above about 15%
Target sequence (P55072 whole entry, looked up): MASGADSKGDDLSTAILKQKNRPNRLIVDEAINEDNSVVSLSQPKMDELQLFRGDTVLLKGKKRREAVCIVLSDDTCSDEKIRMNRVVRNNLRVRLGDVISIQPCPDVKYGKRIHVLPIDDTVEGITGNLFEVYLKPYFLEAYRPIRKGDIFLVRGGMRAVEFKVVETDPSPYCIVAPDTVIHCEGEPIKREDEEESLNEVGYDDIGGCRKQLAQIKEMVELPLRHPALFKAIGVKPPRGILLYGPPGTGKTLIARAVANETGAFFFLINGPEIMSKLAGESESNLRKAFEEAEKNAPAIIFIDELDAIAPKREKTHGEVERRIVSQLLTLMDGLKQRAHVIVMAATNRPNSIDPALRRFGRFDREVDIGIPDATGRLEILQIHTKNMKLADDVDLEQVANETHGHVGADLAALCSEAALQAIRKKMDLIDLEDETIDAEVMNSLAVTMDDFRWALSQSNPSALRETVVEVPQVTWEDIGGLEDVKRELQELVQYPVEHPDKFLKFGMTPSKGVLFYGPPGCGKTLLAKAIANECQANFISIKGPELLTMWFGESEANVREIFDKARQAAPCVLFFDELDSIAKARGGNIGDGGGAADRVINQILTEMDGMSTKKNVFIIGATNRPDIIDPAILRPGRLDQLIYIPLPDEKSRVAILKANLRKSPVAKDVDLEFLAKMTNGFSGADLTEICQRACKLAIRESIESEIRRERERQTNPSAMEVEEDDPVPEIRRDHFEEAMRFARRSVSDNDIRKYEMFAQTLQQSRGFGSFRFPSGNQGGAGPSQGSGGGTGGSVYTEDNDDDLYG
Wee1 degr conf: Wee1 degradation inhibitors, confirmation, cell-based, HeLa, Wee1K328M-luciferase, luminescence, triplicate; shares compounds with Wee1 stabilizer; HeLa Luc-Wee1K328M degradation; vehicle 0%, proteasome-blocked wells 100%; activation, % at 5 µM; 1,100 compounds, 4% hits; AID 1410, 2008; in the data active = activation above about 8.9%
Each line names hits and unclear results; the compound was inactive in the other large screens (follow-up assays come after a bar, where shown).

COc1ccc(C(=O)N[C@H](C(=O)OCC(=O)NC(=O)c2cccn2C)C(C)C)cc1	none
CCC(C)NCCOc1ccc(C)cc1[N+](=O)[O-] (configuration not stated)	Wee1 stabilizer 25 | Wee1 degr conf inactive
Nc1ncnc2c1ncn2C1OC(CO)C(O)C1N (configuration not stated)	none (no result: Hsp70 act, Redox H2O2 prof)
Cc1ccc(C(C)C)c(OCc2nn(CC(=O)c3ccc(OC(F)F)cc3)c3[n+]2CCCCC3)c1	Wee1 stabilizer 18 | Wee1 degr conf inactive
CCOC(=O)c1sc(NC(=S)NC(=O)C2CC2)cc1C	none
Cc1cc(C)n(C(=O)COc2ccc(Cl)cc2Cl)n1	none
CCOC(=O)c1c(CSC(=N)N)n(-c2ccccc2)c2cc(Br)c(OC(C)=O)cc12	none (no result: Hsp70 act, Redox H2O2 prof)
CCS(=O)(=O)c1ccc(C(=O)NC2CC2)c(Cl)c1Cl	Wee1 stabilizer 11 | Wee1 degr conf inactive
CCOCCn1c(CN2CCN(c3ccccc3)CC2)nc2c1c(=O)n(C)c(=O)n2C	Wee1 stabilizer 11 | Wee1 degr conf inactive
O=[N+]([O-])c1ccc(S(=O)(=O)N2CCN=C2SCc2cccnc2)cc1	Wee1 stabilizer 12 | Wee1 degr conf inactive
Cc1cc(C)n2nc(C(=O)Nc3cccc(S(=O)(=O)N4CCCC4)c3)nc2n1	none (no result: Hsp70 act, Redox H2O2 prof)
Clc1ccc(/C=C\c2nccc3c2[nH]c2ccccc23)cc1	Wee1 stabilizer 12 | Wee1 degr conf inactive
CCN(CC)c1ccc(NC(=O)c2cnccn2)cc1S(=O)(=O)Nc1ccc(OC)cc1	Wee1 stabilizer 12 | Wee1 degr conf inactive
COc1cc(OC)cc(C(=O)Nn2cnnc2)c1	none (no result: Hsp70 act, Redox H2O2 prof)
Cc1cc(OCc2nnc(SC(C)C(=O)O)n2Cc2ccccc2)ccc1Cl (configuration not stated)	Wee1 stabilizer 18.5 | Wee1 degr conf inactive
CCOC(=O)c1[nH]c2c(c1-c1ccccc1)C(=O)CC(c1ccc(OCC)cc1)C2 (configuration not stated)	none (no result: HSV replic up)
COc1cccc(NC(=O)c2cccc(C)c2[N+](=O)[O-])c1	Wee1 stabilizer 13.9 | Wee1 degr conf inactive
Cc1cccc(C)c1-n1c(SCC(=O)Nc2ccc(C(=O)O)cc2)nnc1-c1cccc(S(=O)(=O)N(C)C)c1	Wee1 stabilizer 12 | Wee1 degr conf inactive
COc1ccc(Nc2oc(-c3ccc(OC)cc3)nc2C#N)cc1	Wee1 stabilizer 11 (no result: Hsp70 act, Redox H2O2 prof) | Wee1 degr conf 9.6
COc1cccc(-c2cc(C(=O)NCC3CCCO3)c3ccccc3n2)c1 (configuration not stated)	none
COc1ccc(CNC(=O)C2CCN(S(=O)(=O)c3cccc4cccnc34)CC2)cc1	none (no result: HSV replic up)
Cc1ccnc(N2C3CCC2CC(O)(c2ccccc2)C3)n1 (configuration not stated)	Wee1 stabilizer 12 | Wee1 degr conf inactive
Cc1c(C(=O)N2CCc3ccccc32)oc2ccccc12	Wee1 stabilizer 11 | Wee1 degr conf inactive
COc1cc(CC(=O)OCC(=O)Nc2cc(S(=O)(=O)N3CCCC3)ccc2Cl)cc(OC)c1OC	none
CC(Sc1nnc(COc2ccc(Cl)cc2)n1Cc1ccccc1)C(=O)O (configuration not stated)	none
O=c1cc(/C=C/c2ccccc2)oc2ccccc12	Wee1 stabilizer 12 | Wee1 degr conf inactive
Cc1ccsc1/C=C(\C#N)C(=O)NC1CCS(=O)(=O)C1 (configuration not stated)	Wee1 stabilizer 12 | Wee1 degr conf inactive
O=C(NCCCn1ccnc1)c1cc2ccccc2oc1=O	Wee1 stabilizer 13 | Wee1 degr conf inactive
COc1ccc(OCC(=O)Nc2cccc(C(=O)Nc3ccccc3C(=O)O)c2)cc1	none
COC(=O)c1cn(C(=O)c2ccc(C)c(C)c2)c2ccccc12	none
Cc1nn(CC(=O)Nc2cccc(S(N)(=O)=O)c2)c(C)c1[N+](=O)[O-]	none
Cc1ccc(C(=O)Nc2ccon2)cc1S(=O)(=O)N1CCCCCC1	none
COc1ccc(OCc2nc(N)nc(Nc3ccccc3OC)n2)cc1	Wee1 stabilizer 17.6 | Wee1 degr conf inactive
NC(=O)CC(NC(=O)Cc1cccc2ccccc12)c1ccc(NC2CCC2)c([N+](=O)[O-])c1 (configuration not stated)	none (no result: Wee1 stabilizer, Hsp70 act, Redox H2O2 prof, p97 ATPase inh)
COc1ccc2nc(NCc3ccccc3)[nH]c2c1	none
O=C(NNC(=S)Nc1ccc(F)c(Cl)c1)C1CC1	none
c1ccc(C(c2ccccc2)N2CCN(c3nc4ccccc4n4cnnc34)CC2)cc1	Wee1 stabilizer 11 | Wee1 degr conf inactive
CCN(CC)c1ccc(C(=O)Nc2cccc(F)c2)cc1	Wee1 stabilizer 13.9 | Wee1 degr conf inactive
CC(C)CNC(=O)CN(C1CCCCC1)S(=O)(=O)c1ccccc1	Wee1 stabilizer 11.4 | Wee1 degr conf inactive
Oc1ccc(-c2cn3ccccc3n2)cc1	none (no result: Hsp70 act, Redox H2O2 prof)
CCCCN(C(=O)NC(=O)Nc1cccc(C)c1C)S(C)(=O)=O	none
Cc1cc(-c2nn(-c3ccccc3F)cc2CN(C)CC(O)CO)c(C)s1 (configuration not stated)	Wee1 stabilizer 13 | Wee1 degr conf inactive
Cc1c(CCO)c(=O)oc2n[nH]c(-c3ccccc3)c12	none
CC(C)C(C)NC(=O)COc1ccc(Sc2ccc(OCC(=O)NC(C)C(C)C)cc2)cc1 (configuration not stated)	none
O=C(NCCc1ccccc1)c1cc(=O)[nH]c2ccccc12	Wee1 stabilizer 11 | Wee1 degr conf inactive
COc1ccc(-c2nc3cc([N+](=O)[O-])ccc3o2)cc1	Wee1 stabilizer 14.2 | Wee1 degr conf inactive
O=C(Nc1ccc2c(c1)OCO2)Nc1ccccn1	none
CCc1c(O)nc(SCC(N)=O)n(-c2ccccc2F)c1=O	none
CCN1CCCC1CNCc1ccc(OCc2ccc(Cl)nc2)c(OC)c1 (configuration not stated)	Wee1 stabilizer 15 (no result: Hsp70 act, Redox H2O2 prof) | Wee1 degr conf inactive
Cc1cccc(C)c1NC(=O)C(=O)NCCCN1CCOCC1	none
CS(=O)(=O)Nc1ccc(C(=O)Nc2ccc(S(=O)(=O)N3CCCC3)cc2)cc1	Wee1 stabilizer 13 | Wee1 degr conf inactive
O=S(=O)(c1cccc2nsnc12)N1CCN(C/C=C/c2ccccc2)CC1	Wee1 stabilizer 11 | Wee1 degr conf inactive
COCC(=O)Nc1c(C(=O)Nc2ccc3c(c2)OCCO3)oc2ccccc12	Wee1 stabilizer 12 | Wee1 degr conf inactive
Cc1cc(C)n(CCOc2ccc(Cl)cc2Cl)n1	Wee1 stabilizer 11 | Wee1 degr conf inactive
CCc1ccc(C2c3[nH]c4ccccc4c3CCN2C(=O)CNC(N)=O)cc1 (configuration not stated)	Wee1 stabilizer 23 | Wee1 degr conf inactive
COc1ccccc1NC(=O)C(O)C(O)C(=O)Nc1ccccc1OC (configuration not stated)	none
